Results taken from PubChem BioAssay AID504895 (National Center for Advancing Translational Sciences (NCATS), 2011).
Records with an inconclusive call do not appear. The source made the active and inactive calls. Calls follow the shape of the dose curve; as a rule, active = well fitted curve in the direction sought with a large enough effect; inconclusive = small, poorly fitted or top-dose-only effect, or another doubt; inactive = no such curve, though single readings can be large or run the other way.

Each compound was assayed against Protein phosphatase EYA2 (Homo sapiens) (UniProt O00167) (assay: Inhibitors of Eya2ED: Hit Confirmation in Primary Screen). Conditions: Recombinant Eya2ED, OMFP fluorescence phosphatase assay; series mostly up to 76.9 µM.
Summary of the method: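 Eya2 (dispensed at 0.2 uM) was preincubated 10 min at ambient with compound in 50 mM HEPES pH 7.5, 50 mM NaCl, 5 uM MgCl2, 0.05% BSA, 1 mM DTT. OMFP (dispensed at 50 uM) was then added, and fluorescence (ex 485/em 525 nm) was read after 10 min. Retested as 12-point titrations; EGTA control.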

Chain of Protein phosphatase EYA2 (Homo sapiens) (O00167 whole entry, looked up): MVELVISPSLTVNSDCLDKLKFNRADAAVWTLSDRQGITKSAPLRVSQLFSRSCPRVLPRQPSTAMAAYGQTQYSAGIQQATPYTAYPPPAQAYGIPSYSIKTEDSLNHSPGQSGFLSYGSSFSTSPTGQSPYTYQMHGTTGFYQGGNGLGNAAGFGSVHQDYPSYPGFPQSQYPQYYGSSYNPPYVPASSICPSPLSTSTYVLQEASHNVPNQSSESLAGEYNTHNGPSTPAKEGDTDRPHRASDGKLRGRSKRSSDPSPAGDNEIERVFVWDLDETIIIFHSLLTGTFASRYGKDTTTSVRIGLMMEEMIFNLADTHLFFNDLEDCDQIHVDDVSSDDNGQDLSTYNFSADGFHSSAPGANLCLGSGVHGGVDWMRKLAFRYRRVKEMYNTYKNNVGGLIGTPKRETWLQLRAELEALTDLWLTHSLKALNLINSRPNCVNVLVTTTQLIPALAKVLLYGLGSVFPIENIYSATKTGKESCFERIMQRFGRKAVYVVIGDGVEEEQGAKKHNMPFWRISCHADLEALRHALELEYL

Potency, inactive:
COc1ccccc1N1C(=O)C2C3C=CC(C3)C2C1=O (stereo not given)
COc1ccc(Cl)cc1CSc1ncn[nH]1
Cc1nnc(SC(C)C(=O)Nc2ccc3ccccc3c2)[nH]c1=O (stereo not given)
O=C(NC(=S)Nc1ccccc1N1CCCCC1)c1ccc(F)cc1Cl
O=C(NCCC1CCCCN1S(=O)(=O)c1ccccc1)C(=O)NCc1ccccn1 (stereo not given)
Cc1cc(C)n(C(=O)COc2ccccc2[N+](=O)[O-])n1
COc1cc2c(cc1OC)C(c1c(Cl)cccc1Cl)NC(=O)C2 (stereo not given)
O=C(NN=Cc1ccccc1Cl)c1ccc(-n2cnnn2)cc1
COC(=O)C(NNc1ccccc1)(NC(=O)c1cccc(F)c1)C(F)(F)F (stereo not given)
CC(NC(=S)NNS(=O)(=O)c1ccc(C(C)(C)C)cc1)c1ccccc1 (stereo not given)
CC(C)Cc1nnc(NC(=O)c2cc3c(s2)CCC3)s1
Cc1ccc(OCC(=O)N2c3ccccc3NC(=O)C2(C)C)c([N+](=O)[O-])n1
Cn1cccc1C(=O)Nc1ccc(Cl)c(S(=O)(=O)N2CCCCC2)c1
O=C(CC(c1ccccc1)c1ccccc1)Nc1ccc(Cl)cn1
O=C(COC(=O)c1cc(S(=O)(=O)N2CCCC2)ccc1O)Nc1ccccc1Br
